ELG1 repair inh – qHTS screen for small molecules that inhibit ELG1-dependent DNA repair in human embryonic kidney (HEK293T) cells expressing luciferase-tagged ELG1; HEK293T ELG1-luciferase reporter, luminescence, 16 h; DNA damage induced by 5-fluorouridine; Potency, µM (highest dose often 46.1 µM), usual class: inhibitors; actives 2.3% (n = 330,000); note: nearly all actives have a fitted effect of over 55% in size
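Reporter activity after DNA damage by 5-fluorouridine is monitored. Compound-treated cells incubate 16 hr at 37 °C, then ONE-Glo is added for 30 min before luminescence reading.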
Sfp PPTase inh – qHTS Assay for Inhibitors of Bacillus subtilis Sfp phosphopantetheinyl transferase (PPTase); 4'-phosphopantetheinyl transferase ffp (Bacillus subtilis), Q9F4F7; Biochemical Sfp PPTase activity, qHTS; Potency, µM, usual class: inhibitors; actives 3.5% (n = 310,000); AID 1490, 2009;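 note: the enzyme is Sfp with the accession as filed and its product quenches rhodamine fluorescence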
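Fluorescence-quenching assay: 15 nM Sfp-PPTase preincubated 15 min at room temperature with compound, then 5 uM rhodamine-CoA and 12.5 uM BHQ-2-labelled YbbR peptide added. Fluorescence (ex 525/em 598 nm) read at start and after 30 min; difference gives rate.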
Giardia killer – Small Molecules that selectively kill Giardia lamblia: qHTS; Giardia lamblia trophozoite viability; activity change, % at 7.66 µM, hits read low; actives 0.15% (n = 340,000); AID 540267, 2011; in the data active = activity change below about -80%; inconclusive = between about -30% and that limit;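 note: parasites exposed to compound for two days anaerobically before the ATP read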
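Anaerobic 48 hrs incubation at 37 deg C of 100 trophozoites/well with test compounds; ATPLite 1-Step luminescence, 15-30 min RT, reports cellular ATP as viability.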
Coupling enz – qHTS Assay for Inhibitors of Fructose-1,6-bisphosphate Aldolase from Giardia Lamblia: Coupling assay counterscreen; coupling enzyme system counterscreen, AmpLite Red fluorescence; activity change, negative = inhibition, % at 58.2 µM, hits read low; actives 0.67% (n = 290,000); AID 2472, 2010; in the data active = activity change below about -30%
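Coupling enzymes only (glyceraldehyde-3-phosphate) + compound, at 57.5 uM final, 10 min RT; add substrate/coupling/AmpLite Red mix, 20 min RT; fluorescence ex 525/em 598 nm. Actives flag coupling-system interference.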
Numbers stand for hits; - = inactive; ? = inconclusive; . = not tested or not shown; ! = not active in a repeat. Most compounds without a hit are left out; they make up all but 5.5% or so of the library. Unless noted, calls come from the whole dose curve; as a rule, active = well fitted curve in the direction sought with a large enough effect; inconclusive = small, poorly fitted or top-dose-only effect, or another doubt; inactive = no such curve, though single readings can be large; an effect the other way counts as inactive or inconclusive.

SMILES	ELG1 repair inh	Sfp PPTase inh	Giardia killer	Coupling enz
COc1ccccc1CCC(=O)Oc1ccccc1C#N	-	-	-	.
O=C(NCc1ccco1)C1CCN(C(=O)c2cc3sccc3n2Cc2ccc(Cl)cc2)CC1	18.4µM	-	-	-
O=C(COc1ccc([N+](=O)[O-])cc1)Nc1ccc2c(c1)CCC2	-	.	-	.
COC(CNC(=O)c1ccc2c3c(onc13)-c1ccccc1C2=O)OC	?	18µM	-	-
O=C(Nc1cccc(F)c1)N1CCC2(CC1)CCN(C(=O)c1csnn1)CC2	.	-	.	-
O=C(c1cccc(Cl)c1)C1CCCN(S(=O)(=O)c2ccccc2)C1 (stereo not given)	-	-	-	.
CCCCCC(=O)Nc1c(-c2cccs2)c(=O)c2ccccc2n1C	-	-	-	-
CCOC(=O)c1c(NC(=O)c2cc(C)on2)c2cc([N+](=O)[O-])ccc2n1C	-	-	-	-
O=C1/C(=C\Nc2ccc(OC(F)(F)F)cc2)CCN1c1ncccn1	?	-	-	-
CC(=O)NCCC(=O)Nc1cc(S(=O)(=O)Nc2ccc(Cl)cc2)ccc1N1CCCC1	-	79.4µM	-	-
COC(=O)CSc1nnc(-c2ccco2)n1Cc1ccco1	?	22µM	-	-
NC(=O)COC(=O)c1c2c(nc3ccccc13)CCCC2	-	-	-	-
COc1ccc(Oc2nc3c(c(=O)n(C)c(=O)n3C)n2C)cc1	9.2µM	-	-	-
Fc1ccc(-[n+]2nc(Nc3ccccc3)sc2-c2cccc(Cl)c2Cl)cc1	-	-	-	-
Cc1ccc(CNc2ncnc3ccc(-c4c(C)noc4C)cc23)cc1	.	-	.	-
O=C(c1cc(-c2ccco2)on1)N1CCc2ccccc2C1	?	45µM	-	-
CC(C)(C)C(=O)Nc1ccc(N2CCN(c3ccc(C(F)(F)F)cn3)CC2)nc1	9.2µM	-	-	-
COc1ccc(OC)c(S(=O)(=O)N/N=C\c2c[nH]c3ccccc23)c1	-	-	-	-
CCc1n[nH]c(=S)n1/N=C/c1ccccn1	-	50µM	-	-
CCNc1nc(NCC)nc(N/N=C/c2ccccc2)n1	-	-	-	-
CC(=O)OCC1OC(c2cc(C)cc(C)c2)C=CC1OC(C)=O (stereo not given)	.	-	.	-
C=CCn1cnc2c(c1=O)c1nc3ccccc3nc1n2/N=C/c1cc(OC)c(OC)c(OC)c1	5.8µM	-	-	-
O=c1[nH]c(CNCc2cccnc2)nc2ccccc12	-	25µM	-	-
N#CC(C#N)=C1C(=O)N(CCN2CCCCC2)c2ccccc21	-	-	-	-
CCOC(=O)c1c(C)[nH]c(C=Nc2ccc(OC)cc2)c1O	?	-	-	-
SMILES	ELG1 repair inh	Sfp PPTase inh	Giardia killer	Coupling enz
Fc1ccc(-c2csc(=S)[nH]2)cc1	?	11µM	-	-
O=C(COC(=O)/C=C/c1cccc(F)c1)NC(=O)NC1CCCC1	-	.	-	.
CCCS(=O)(=O)c1c(S(=O)(=O)CCC)c2c(C)cccn2c1C(=O)OC	?	79.4µM	-	-
O=C(C(=S)N1CCOCC1)c1c[nH]c2ccccc12	-	11.2µM	-	-
CC1CCN(C(=O)c2[nH]cnc2C(=O)NCCCCCNC(=O)OC(C)(C)C)CC1	-	.	-	.
CC(NC(=O)c1c(O)c2ccccc2n(C)c1=O)c1ccccc1 (stereo not given)	?	-	-	-
COc1ccc(C/C(C)=N\NC(=O)c2cn(C)c3ccccc23)cc1OC	-	-	-	-
C/C(CCc1oc2ccccc2c1-c1ccc(C)o1)=N/O	-	28µM	-	-
COc1ccccc1NC(=O)N1CCN(c2ccnc3cc(Cl)ccc23)CC1	11.6µM	-	-	-
CC(=O)N1c2ccc(S(=O)(=O)N(C)CC(=O)NC3CCCC3)cc2CC1C (stereo not given)	-	-	-	-
Cc1ccc(NC(=O)N2CCCC2C(=O)Nc2nnc(C(C)C)s2)cc1 (stereo not given)	?	-	-	-
COc1ccc(/C=C/C(=O)CC(=O)/C=C/c2cccc(O)c2OC)cc1O	.	32µM!	.	-
COc1cccc(CNn2c(-c3cccc(C)c3)nc3ccccc3c2=O)c1	20.6µM	?	-	-
Cc1ccc(CSc2nnc(SCC(=O)N/N=C/C=C/c3ccco3)s2)cc1	?	39.8µM	-	-
O=C(NNc1ccccc1F)c1ccccc1	14.6µM	-	-	-
CN1C(=O)/C(=C2\SC(N)=NC2=O)c2ccccc21	-	56µM	-	-
COc1nc(Nc2cccc([N+](=O)[O-])c2)nc(OC)n1	?	-	-	-
COc1ccc(-n2nnc3c(=O)n(CC(=O)Nc4ccc5c(c4)OCCO5)cnc32)cc1OC	?	-	-	.
O=C(c1cncc(Br)c1)N1CCc2ccccc2C1	5.8µM	-	-	-
Cn1c(=O)c2c(nc(Cl)n2CCOc2ccccc2)n(C)c1=O	9.2µM	-	-	-
O=C(c1cc(=O)[nH]c2ccccc12)N1CCN(S(=O)(=O)c2ccc3ccccc3c2)CC1	?	-	-	-
COCCC(=O)N1CCc2ccc(NC(=O)c3ccc(C(F)(F)F)cc3)cc2C1	13µM	-	-	-
COc1cc(/C=N/n2c(-c3ccccc3)n[nH]c2=S)cc(OC)c1OC	4.1µM	-	-	-
Nc1cc(S(=O)(=O)O)cc([N+](=O)[O-])c1O	-	79µM	-	-
Cc1ccc(-c2csc3nc(SCC(N)=O)n(Cc4ccccc4)c(=O)c23)cc1	23µM	-	-	-
CCn1c(N)c(C(=O)NCCOC)sc1=S	?	56µM	-	-
O=C1N/C(=C/c2cccn2-c2ccccc2)C(=O)N1Cc1ccc(F)cc1	-	45µM	-	-
CC(C)[C@@H](CC(=O)N[C@@H]1CCNC[C@H]1C(=O)N[C@H](CC(=O)N[C@@H](CCC(=O)O)CC(=O)O)Cc1c[nH]c2ccccc12)NC(=O)C[C@H](CO)NC(=O)[C@@H]1CCCC[C@H]1N	.	-	.	-
Cc1ccc(NC(=O)CN2CCc3cc4c(cc3C2C)OCCCO4)cc1 (stereo not given)	18.3µM	-	-	-

Screening data deposited in PubChem BioAssay by National Center for Advancing Translational Sciences (NCATS).
